Reference: the supplement of paper PMC4466140

Target: AgAbp1
Experiment: SPOT peptide array binding signal intensity (averaged, normalized) (arbitrary units (background-subtracted, floor 0; scale differs between SH3 domains)); higher = stronger binding of the SH3 domain to the peptide
Outline: (§1)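 GST-SH3 fusions from four yeast species, purified on glutathione Sepharose, were incubated at 10 μg/ml overnight at 4°C on membranes of synthetic 15-mer peptides in which cysteines were replaced with serines. Binding signal is the normalized, background-subtracted spot intensity averaged over replicates, in domain-specific arbitrary units.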

Binder	SPOT peptide array binding signal intensity
EAEEAAPQLPSRSSA	7

Target: AgBbc1
Experiment: as above
Outline: as §1

Binder	SPOT peptide array binding signal intensity
EAEEAAPQLPSRSSA	≤ 0

Target: AgBem1-D1
Experiment: as above
Outline: as §1

Binder	SPOT peptide array binding signal intensity
EAEEAAPQLPSRSSA	≤ 0

Target: AgBzz1-D1
Experiment: as above
Outline: as §1

Binder	SPOT peptide array binding signal intensity
EAEEAAPQLPSRSSA	8.5

Target: AgBzz1-D2
Experiment: as above
Outline: as §1

Binder	SPOT peptide array binding signal intensity
EAEEAAPQLPSRSSA	8.5

Target: AgCyk3
Experiment: as above
Outline: as §1

Binder	SPOT peptide array binding signal intensity
EAEEAAPQLPSRSSA	≤ 0

Target: AgFus1
Experiment: as above
Outline: as §1

Binder	SPOT peptide array binding signal intensity
EAEEAAPQLPSRSSA	8

Target: AgHof1
Experiment: as above
Outline: as §1

Binder	SPOT peptide array binding signal intensity
EAEEAAPQLPSRSSA	0.5

Target: AgHse1
Experiment: as above
Outline: as §1

Binder	SPOT peptide array binding signal intensity
EAEEAAPQLPSRSSA	3.5

Target: AgLsb1
Experiment: as above
Outline: as §1

Binder	SPOT peptide array binding signal intensity
EAEEAAPQLPSRSSA	16

Target: AgLsb4
Experiment: as above
Outline: as §1

Binder	SPOT peptide array binding signal intensity
EAEEAAPQLPSRSSA	3510

Target: AgMyo5
Experiment: as above
Outline: as §1

Binder	SPOT peptide array binding signal intensity
EAEEAAPQLPSRSSA	≤ 0

Target: AgNbp2
Experiment: as above
Outline: as §1

Binder	SPOT peptide array binding signal intensity
EAEEAAPQLPSRSSA	≤ 0

Target: AgRvs167
Experiment: as above
Outline: as §1

Binder	SPOT peptide array binding signal intensity
EAEEAAPQLPSRSSA	11.3

Target: AgSho1
Experiment: as above
Outline: as §1

Binder	SPOT peptide array binding signal intensity
EAEEAAPQLPSRSSA	≤ 0

Target: AgSla1-D1-D2
Experiment: as above
Outline: as §1

Binder	SPOT peptide array binding signal intensity
EAEEAAPQLPSRSSA	≤ 0

Target: AgSla1-D3
Experiment: as above
Outline: as §1

Binder	SPOT peptide array binding signal intensity
EAEEAAPQLPSRSSA	2

Target: CaAbp1-D1
Experiment: as above
Outline: as §1

Binder	SPOT peptide array binding signal intensity
EAEEAAPQLPSRSSA	≤ 0

Target: CaAbp1-D2
Experiment: as above
Outline: as §1

Binder	SPOT peptide array binding signal intensity
EAEEAAPQLPSRSSA	≤ 0

Target: CaBbc1
Experiment: as above
Outline: as §1

Binder	SPOT peptide array binding signal intensity
EAEEAAPQLPSRSSA	≤ 0

Target: CaBem1-D1
Experiment: as above
Outline: as §1

Binder	SPOT peptide array binding signal intensity
EAEEAAPQLPSRSSA	≤ 0

Target: CaBzz1-D1
Experiment: as above
Outline: as §1

Binder	SPOT peptide array binding signal intensity
EAEEAAPQLPSRSSA	1

Target: CaBzz1-D2
Experiment: as above
Outline: as §1

Binder	SPOT peptide array binding signal intensity
EAEEAAPQLPSRSSA	3.25

Target: CaCyk3
Experiment: as above
Outline: as §1

Binder	SPOT peptide array binding signal intensity
EAEEAAPQLPSRSSA	≤ 0

Target: CaFus1
Experiment: as above
Outline: as §1

Binder	SPOT peptide array binding signal intensity
EAEEAAPQLPSRSSA	5

Target: CaHof1
Experiment: as above
Outline: as §1

Binder	SPOT peptide array binding signal intensity
EAEEAAPQLPSRSSA	0.25

Target: CaHse1
Experiment: as above
Outline: as §1

Binder	SPOT peptide array binding signal intensity
EAEEAAPQLPSRSSA	6.75

Target: CaLsb1
Experiment: as above
Outline: as §1

Binder	SPOT peptide array binding signal intensity
EAEEAAPQLPSRSSA	1.75

Target: CaLsb4
Experiment: as above
Outline: as §1

Binder	SPOT peptide array binding signal intensity
EAEEAAPQLPSRSSA	6000

Target: CaMyo5
Experiment: as above
Outline: as §1

Binder	SPOT peptide array binding signal intensity
EAEEAAPQLPSRSSA	1

Target: CaNbp2
Experiment: as above
Outline: as §1

Binder	SPOT peptide array binding signal intensity
EAEEAAPQLPSRSSA	≤ 0

Target: CaRvs167
Experiment: as above
Outline: as §1

Binder	SPOT peptide array binding signal intensity
EAEEAAPQLPSRSSA	340

Target: CaRvs167-3
Experiment: as above
Outline: as §1

Binder	SPOT peptide array binding signal intensity
EAEEAAPQLPSRSSA	6.25

Target: CaSho1
Experiment: as above
Outline: as §1

Binder	SPOT peptide array binding signal intensity
EAEEAAPQLPSRSSA	≤ 0

Target: CaSla1-D1-D2
Experiment: as above
Outline: as §1

Binder	SPOT peptide array binding signal intensity
EAEEAAPQLPSRSSA	≤ 0

Target: CaSla1-D3
Experiment: as above
Outline: as §1

Binder	SPOT peptide array binding signal intensity
EAEEAAPQLPSRSSA	≤ 0

Target: ScAbp1
Experiment: as above
Outline: as §1

Binder	SPOT peptide array binding signal intensity
EAEEAAPQLPSRSSA	6

Target: ScBbc1
Experiment: as above
Outline: as §1

Binder	SPOT peptide array binding signal intensity
EAEEAAPQLPSRSSA	≤ 0

Target: ScBem1-D1
Experiment: as above
Outline: as §1

Binder	SPOT peptide array binding signal intensity
EAEEAAPQLPSRSSA	≤ 0

Target: ScBzz1-D1
Experiment: as above
Outline: as §1

Binder	SPOT peptide array binding signal intensity
EAEEAAPQLPSRSSA	9

Target: ScBzz1-D2
Experiment: as above
Outline: as §1

Binder	SPOT peptide array binding signal intensity
EAEEAAPQLPSRSSA	10

Target: ScCyk3
Experiment: as above
Outline: as §1

Binder	SPOT peptide array binding signal intensity
EAEEAAPQLPSRSSA	1

Target: ScFus1
Experiment: as above
Outline: as §1

Binder	SPOT peptide array binding signal intensity
EAEEAAPQLPSRSSA	≤ 0

Target: ScHof1
Experiment: as above
Outline: as §1

Binder	SPOT peptide array binding signal intensity
EAEEAAPQLPSRSSA	4.25

Target: ScHse1
Experiment: as above
Outline: as §1

Binder	SPOT peptide array binding signal intensity
EAEEAAPQLPSRSSA	≤ 0

Target: ScLsb1
Experiment: as above
Outline: as §1

Binder	SPOT peptide array binding signal intensity
EAEEAAPQLPSRSSA	283

Target: ScLsb2
Experiment: as above
Outline: as §1

Binder	SPOT peptide array binding signal intensity
EAEEAAPQLPSRSSA	12.5

Target: ScLsb3
Experiment: as above
Outline: as §1

Binder	SPOT peptide array binding signal intensity
EAEEAAPQLPSRSSA	7150

Target: ScLsb4
Experiment: as above
Outline: as §1

Binder	SPOT peptide array binding signal intensity
EAEEAAPQLPSRSSA	3370

Target: ScMyo3
Experiment: as above
Outline: as §1

Binder	SPOT peptide array binding signal intensity
EAEEAAPQLPSRSSA	≤ 0

Target: ScMyo5
Experiment: as above
Outline: as §1

Binder	SPOT peptide array binding signal intensity
EAEEAAPQLPSRSSA	≤ 0

Target: ScNbp2
Experiment: as above
Outline: as §1

Binder	SPOT peptide array binding signal intensity
EAEEAAPQLPSRSSA	≤ 0

Target: ScPex13
Experiment: as above
Outline: as §1

Binder	SPOT peptide array binding signal intensity
EAEEAAPQLPSRSSA	128

Target: ScRvs167
Experiment: as above
Outline: as §1

Binder	SPOT peptide array binding signal intensity
EAEEAAPQLPSRSSA	1500

Target: ScSho1
Experiment: as above
Outline: as §1

Binder	SPOT peptide array binding signal intensity
EAEEAAPQLPSRSSA	≤ 0

Target: ScSla1-D1-D2
Experiment: as above
Outline: as §1

Binder	SPOT peptide array binding signal intensity
EAEEAAPQLPSRSSA	7

Target: ScSla1-D3
Experiment: as above
Outline: as §1

Binder	SPOT peptide array binding signal intensity
EAEEAAPQLPSRSSA	0.75

Target: SpAbp1-D1
Experiment: as above
Outline: as §1

Binder	SPOT peptide array binding signal intensity
EAEEAAPQLPSRSSA	≤ 0

Target: SpBbc1
Experiment: as above
Outline: as §1

Binder	SPOT peptide array binding signal intensity
EAEEAAPQLPSRSSA	≤ 0

Target: SpBzz1-D1
Experiment: as above
Outline: as §1

Binder	SPOT peptide array binding signal intensity
EAEEAAPQLPSRSSA	≤ 0

Target: SpBzz1-D2
Experiment: as above
Outline: as §1

Binder	SPOT peptide array binding signal intensity
EAEEAAPQLPSRSSA	≤ 0

Target: SpCyk3
Experiment: as above
Outline: as §1

Binder	SPOT peptide array binding signal intensity
EAEEAAPQLPSRSSA	1

Target: SpHof1
Experiment: as above
Outline: as §1

Binder	SPOT peptide array binding signal intensity
EAEEAAPQLPSRSSA	0.5

Target: SpHof1-2
Experiment: as above
Outline: as §1

Binder	SPOT peptide array binding signal intensity
EAEEAAPQLPSRSSA	3.5

Target: SpHof1-3
Experiment: as above
Outline: as §1

Binder	SPOT peptide array binding signal intensity
EAEEAAPQLPSRSSA	1

Target: SpHse1
Experiment: as above
Outline: as §1

Binder	SPOT peptide array binding signal intensity
EAEEAAPQLPSRSSA	0.5

Target: SpLsb1
Experiment: as above
Outline: as §1

Binder	SPOT peptide array binding signal intensity
EAEEAAPQLPSRSSA	4.25

Target: SpLsb4
Experiment: as above
Outline: as §1

Binder	SPOT peptide array binding signal intensity
EAEEAAPQLPSRSSA	6420

Target: SpMyo1
Experiment: as above
Outline: as §1

Binder	SPOT peptide array binding signal intensity
EAEEAAPQLPSRSSA	≤ 0

Target: SpNbp2
Experiment: as above
Outline: as §1

Binder	SPOT peptide array binding signal intensity
EAEEAAPQLPSRSSA	≤ 0

Target: SpPex13
Experiment: as above
Outline: as §1

Binder	SPOT peptide array binding signal intensity
EAEEAAPQLPSRSSA	0.5

Target: SpRvs167
Experiment: as above
Outline: as §1

Binder	SPOT peptide array binding signal intensity
EAEEAAPQLPSRSSA	2390

Target: SpSla1-D1-D2
Experiment: as above
Outline: as §1

Binder	SPOT peptide array binding signal intensity
EAEEAAPQLPSRSSA	2

Target: SpSla1-D3
Experiment: as above
Outline: as §1

Binder	SPOT peptide array binding signal intensity
EAEEAAPQLPSRSSA	1
